S2 tox: cell viability loss in ATXN counter-screen; Potency, µM (series often up to 56.7 µM), hits mostly cytotoxic; S2 cells (HEK-293 line with an ATXN2-luciferase reporter) viability, CellTiter-Fluor protease fluorescence, 24 h; actives 0.49% (n = 400,000); also: nearly all actives have a fitted effect of over 40% in size
ATXN2 expr inh: reduces ATXN2 reporter expression in HEK-293 cells; HEK-293 ATXN2-luciferase reporter, luminescence, 24 h; Potency, µM (highest dose often 57 µM), inactives show at the top dose activity change, negative = inhibition, most hits filed as inhibitors; actives 0.72% (n = 360,000); also: % is scaled to controls: 0 for no effect and ±100 for the full control effect; nearly all actives have a fitted effect of over 55% in size
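ATXN2-luciferase reporter cells (luciferase flanked by upstream and downstream ATXN2 gene portions) were treated 24 h at 37 °C with compounds at up to 57 uM. SteadyGlo luminescence gave expression; GF-AFC fluorescence gave viability.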
HepG2 viability: kills HepG2 cells in TGF-b inhibitor counter-screen. HepG2 CAGA-GFP viability, ATP luminescence, 18 h. Potency, µM (top dose mostly 46.1 µM), inactives show at the top dose activity change, negative = cytotoxicity, actives largely listed as cytotoxic. actives 0.76% (n = 410,000)
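CellTiter-Glo luminescence gave cytotoxicity after 18 hours at 37 degrees C. The cells were HepG2 CAGA-GFP in 1% FBS DMEM, stimulated with 500 pg/mL TGF-beta after compound addition. %Activity was normalised to no-cell wells (complete cell-killing) and DMSO (no toxicity), and curves were fitted and classified.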
TGFb SMAD3 inh: TGF-b pathway inhibition; actives 1.2% (n = 410,000); Potency, µM (series often up to 46.1 µM), without a hit: at the highest dose activity, negative = inhibition, actives largely listed as inhibitors; HepG2 CAGA-GFP TGF-b/SMAD3 reporter, GFP fluorescence, 18 h; TGF-beta stimulated, 500 pg/mL final; AID 588855; also: % is scaled to controls: 0 for no effect and ±100 for the full control effect; nearly all actives have a fitted effect of over 65% in size
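TGF-beta reporter screen: HEPG2 CAGA-GFP, 1% FBS, 500 pg/mL TGF-beta final, 18 h; per-cell GFP summed per well; curves fitted and categorized by class.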
DT40 TDP1 CPT: growth inhibition of DT40 Tdp1-/-;hTDP1 cells with camptothecin (screen for TDP1 inhibitors); chicken DT40 Tdp1-/-;hTDP1 cells + 20 nM CPT, ATP luminescence, 48 h; Potency, µM (titrated, usually from 46.2 µM), without a hit: top-dose activity change, negative = growth inhibition, hits mostly inhibitors; actives 12% (n = 420,000); AID 686979; also: % is scaled to controls: 0 for no effect and ±100 for the full control effect; nearly all actives have a fitted effect of over 55% in size
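Chicken DT40 Tdp1-/- cells complemented with human TDP1, 400 cells/well, exposed to compounds plus 20 nM camptothecin for at least 48 h at 37 C; viability read as ATP content by CellTiter-Glo luminescence.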
DT40 TDP1 no CPT: qHTS for Inhibitors of human tyrosyl-DNA phosphodiesterase 1 (TDP1): qHTS in cells in absence of CPT. Potency, µM (titrated, usually from 46.2 µM), without a hit: at the top dose activity change, negative = growth inhibition, most hits filed as inhibitors. AID 686978, 2013. DT40 Tdp1-/- hTDP1 cells, no CPT, ATP luminescence, 48 h. actives 15% (n = 420,000); also: % is scaled to controls: 0 for no effect and ±100 for the full control effect; nearly all actives have a fitted effect of over 55% in size
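Compound effects on proliferation are scored in DT40 Tdp1-/-;hTDP1 cells in the absence of CPT. ATP levels (CellTiter-Glo luminescence) are recorded after a ≥48 hr, 37 °C incubation.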
Numbers without * were called inactive; i = inactive; u = inconclusive; x = not tested or not shown; [ ] = dose if it differs, or a comment. This is a sample that favours compounds with a hit; in the whole collection about 17% have one here. Calls follow the shape of the dose curve; as a rule, active = well fitted curve in the direction sought with a large enough effect; inconclusive = small, poorly fitted or top-dose-only effect, or another doubt; inactive = no such curve, though single readings can be large; an effect the other way counts as inactive or inconclusive. Potency is read from the fitted curve at half-maximal effect.

SMILES | S2 tox | ATXN2 expr inh | HepG2 viability | TGFb SMAD3 inh | DT40 TDP1 CPT | DT40 TDP1 no CPT
CCCC1=Nc2cc(C(=O)NCCOC)ccc2Sc2ccccc21 | x | x | 7% | x | u | 0.58µM*
O=S1(=O)CCOCCCN1Cc1cccc(Cl)c1 | x | x | 2% | 1% | -72% | u
COc1ccccc1-c1nn(-c2ccccc2)cc1C(=O)NCC(c1ccco1)N1CCCC1 (stereo not given) | i | -3% | -24% | -20% | u | u
CC(=O)Nc1ccc(-c2nnc(SCC(=O)c3ccc4c(c3)Cc3ccccc3-4)n2C)cc1 | u | u | -94% | -28% | 13µM* | 12µM*
COc1ccc(C(=O)NC(C)c2csc(C)n2)cc1OC1CCN(C(C)=O)CC1 (stereo not given) | i | 8% | 3% | -8% | -5% | 12%
C/C(N=Nc1nc2ccccc2s1)=N\Nc1ccccc1O | u | u | -97% | 11µM* | 9.2µM* | 2.6µM*
CC1CCN(C(=O)c2cc(-c3ccc(Cl)cc3)on2)CC1 | i | 53% | -28% | u | u | -21%
CN1CCC(=NNC(=O)CN(c2cccc(Br)c2)S(C)(=O)=O)CC1 | i | -4% | -21% | -15% | 5% | -7%
Nn1c(SCc2cccc3ccccc23)nnc1-c1ccco1 | i | 4% | 3% | 3% | u | u
NC(=S)N/N=C/c1ccccc1[N+](=O)[O-] | i | -20% | 3% | 14% | -27% | -9%
C[C@H](NC(=O)c1ccccc1)C(=O)Nc1nc(-c2ccccn2)cs1 | i | u | -20% | -7% | 26µM* | u
Cc1ccc(Nc2c(-c3ccc(N4CCOCC4)cc3)nc3ncccn23)c(C)c1 | i | -1% | -9% | u | u | 16µM*
CCSc1nc2n(n1)C(c1ccc(C(=O)O)cc1)C(C(=O)Nc1ccccc1C)=C(C)N2 (stereo not given) | i | -4% | -2% | 3% | 2% | -3%
CC(=O)Oc1ccc2ccccc2c1C(NC(=O)Cc1ccccc1)c1ccccc1Cl (stereo not given) | i | u | -27% | u | u | u
O=C(Nc1c(-c2ccc3c(c2)OCO3)[nH][nH]c1=O)c1ccccc1 | u | u | -42% | u | u | u
Cc1ccc(C(c2cccc(Br)c2)c2c(C)[nH]c3ccccc23)s1 (stereo not given) | i | 10% | -42% | u | -68% | -81%
CCOC(=O)CC(NC(=O)CCc1c(C)nc2c(-c3ccccc3)c(C)nn2c1C)c1ccc(OC(C)C)cc1 (stereo not given) | x | u | -35% | 16µM* | u | u
Cc1cc(C)nc(SCC(=O)N2CCc3ccccc32)n1 | i | 33% | 7% | -1% | -15% | -4%
CCN(CC)c1ccc(CNc2nc3ccccc3n2CCN2CCOCC2)cc1 | i | u | -20% | u | u | 18µM*
COc1ccc(C(N)=O)cc1NC(=O)CC(O)(C(F)(F)F)C(F)(F)F | i | 6% | -16% | 1% | 15µM* | u
CC(C)=CCC[C@H](C)C[C@@H]1Cc2[nH][nH]c(=O)c2[C@@H](c2ccc(F)cc2)O1 | u | -3% | x | x | u | u
CSc1nc(=NC(C)=O)ss1 | i | 4% | -11% | -3% | u | 35µM*
CCOC(=O)c1c(CN2CCN(C)CC2)n(C)c2cc(Br)c(OC)cc12 | i | -24% | 11µM* | 14% | u | u
O=C(Nc1ccc(C(=O)N2CCOCC2)cc1)c1cnn2c(C(F)F)cc(-c3ccccc3)nc12 | i | -12% | 1% | 5% | u | 5.8µM*
CCn1c(COc2cccc(C)c2)nc2ccccc21 | i | 5% | -12% | 0% | u | u
SMILES | S2 tox | ATXN2 expr inh | HepG2 viability | TGFb SMAD3 inh | DT40 TDP1 CPT | DT40 TDP1 no CPT
COc1ccc(C)cc1N(CC(=O)Nc1cccc(N(C)S(C)(=O)=O)c1)S(C)(=O)=O | i | 1% | -40% | u | 21µM* | u
CSc1ccc(CCNC(=O)c2ccc3c(c2)nc2n3CCCCC2)cc1 | x | x | -29% | u | -62% | 16µM*
O=C(CC(=O)c1ccccc1)Nc1ccc([N+](=O)[O-])cc1 | i | -11% | -28% | u | 23µM* | u
N[C@@H](CSCCCO)C(=O)O | i | 8%[25.6 µM] | x | x | -15% | -6%
COc1ccc(Oc2ncc3nc(-c4cccs4)c(=O)n(C)c3n2)cc1 | x | x | x | x | 2% | -2%
COc1ccc(-c2ccc(N(C)C)cc2)cc1[C@H]1[C@H]2C=CC[C@@H](C)[C@@H]2C(=O)N1Cc1ccccc1 | i | 10% | 1% | u | 12µM* | 8.2µM*
O=S(=O)(c1ccccc1)N(Cc1nc(-c2ccccc2)no1)C1CCCCC1 | i | 6% | -9% | -3% | u | 21µM*
COc1ccc(C(=O)NCc2nc(-c3ccccc3NC(=O)c3cc(C)oc3C)oc2C)cc1F | i | x | x | x | 25% | 3%
Cc1noc(C)c1COc1ccccc1C(=O)Nc1ccc(C(N)=O)cc1 | i | 6% | -15% | 8% | 24% | 3%
COc1ccc2nc(Nc3nc(CSc4ccc(C)cc4)cc(=O)[nH]3)nc(C)c2c1 | i | -12% | 0% | -3% | u | 18µM*
COc1cccc(CNC(=O)c2cc3n(n2)CCCN(Cc2ccc(C)cc2)C3=O)c1OC | i | -8% | -10% | -14% | 23µM* | 16µM*
O=C1N/C(=N\N=C\c2ccccn2)SC1Cc1cccc(SC(F)F)c1 (stereo not given) | u | 18µM* | -16% | u | 7.3µM* | 5.8µM*
Cn1c(SCC(=O)c2ccc3c(c2)Cc2ccccc2-3)nnc1-c1cccc(N)c1 | u | -5% | -6% | -14% | u | u
CC1(C)CC(=O)C=C(Nc2ccc(Br)cc2F)C1 | i | -13% | 2% | 9% | -26% | -19%
COC(=O)c1ccc2nc(-c3cccc(Br)c3)c(Cc3ccsc3)n2c1 | i | 8% | 2% | u | u | u

Bioassay records as filed in PubChem BioAssay.
